About 79,000 compounds went through this panel and 15% of them were active in at least one assay; those are over-represented in the sample as a whole. A number with no mark means an inactive call. Calls of active or inactive are those of the source. No stated cut-off is given here; in the data, active means growth inhibition above about 70%; inactive means the rest.
Legend:
[1] = NCI Yeast Anticancer Drug Screen. Data for the rad50 strain (AID 155);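 further: 0% = growth of vehicle-only cultures of the same strain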; settings: S. cerevisiae rad50 strain growth inhibition; at 50.0 µM; stronger effect = higher value
In short: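 Readout: growth inhibition relative to vehicle-treated cultures. Compound exposure was carried out in a genetically defined yeast strain deficient in DNA damage repair.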

[2] = NCI Yeast Anticancer Drug Screen. Data for the mec2-1 strain (AID 157); settings: S. cerevisiae mec2-1 strain, at 50.0 µM, stronger effect = higher value
In short: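 Strain: mec2-1 (DNA repair/cell cycle alteration). Compound exposure, then growth measured; inhibition expressed relative to vehicle.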

[3] = NCI Yeast Anticancer Drug Screen. Data for the sgs1 mgt1 strain (AID 161);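 further: 0% = growth of cultures given vehicle only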; settings: S. cerevisiae sgs1 mgt1 strain, at 50.0 µM, stronger effect = higher value
In short: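 Inhibition of yeast growth, normalised to vehicle-treated controls, is reported for a strain bearing genetic alterations in DNA damage repair.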

[4] = NCI Yeast Anticancer Drug Screen. Data for the cln2 rad14 strain (AID 165);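 further: 0% = growth equal to vehicle treated cultures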; settings: S. cerevisiae cln2 rad14 strain, at 50.0 µM, stronger effect = higher value
In short: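 Compounds are applied to the cln2 rad14 yeast strain, and growth is then compared with that of vehicle-treated cultures to give inhibition.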

[5] = NCI Yeast Anticancer Drug Screen. Data for the bub3 strain (AID 167); settings: S. cerevisiae bub3 mutant strain, at 50.0 µM, stronger effect = higher value
In short: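 Readout: yeast growth inhibition, expressed relative to vehicle-only wells. The test organism is a mutant strain from a panel with lesions in DNA repair or checkpoint genes.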

[6] = NCI Yeast Anticancer Drug Screen. Data for the mlh1 rad18 strain (AID 175); settings: S. cerevisiae mlh1 rad18 strain growth inhibition; at 50.0 µM; stronger effect = higher value
In short: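 Read-out is yeast growth inhibition, calculated against vehicle-only controls. The compound was applied to a strain engineered with DNA damage repair alterations.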

Structure (SMILES)	growth inhibition [1]	growth inhibition [2]	growth inhibition [3]	growth inhibition [4]	growth inhibition [5]	growth inhibition [6]
COc1cc(C(C)S(=O)(=O)O)ccc1O (stereo unspecified)	-19.6%	1.7%	8.45%	-12.6%	4.9%	-5.55%
CCOC(=O)C(=O)O	12.3%	-9.3%	-4.85%	-7.8%	-5.05%	-5.7%
COC(=O)C(Cc1ccccc1)NC(=O)Cn1ccnc1[N+](=O)[O-] (stereo unspecified)	9.65%	-19.6%	15.2%	7.7%	-16%	-3.3%
C#CC(C)(C)Oc1cc(O)c2c(=O)c3ccccc3n(C)c2c1	-7.9%	-0.35%	12.2%	5.3%	0.2%	0%
NC(=O)CCC(Nc1c2ccccc2nc2ccccc12)C(=O)O (stereo unspecified)	23.1%	3.85%	15.7%	28.6%	1.4%	48.2%
O/N=C1\CCCCC1C(NO)c1ccccc1 (stereo unspecified)	2.4%	-4.25%	-7.9%	-16.4%	-12.2%	9.35%
NC(Cc1cccs1)C(=O)O (stereo unspecified)	-31.9%	-21.9%	-27.6%	-43%	-2.5%	-37.1%
Cc1cc(=O)[nH]c(N/N=C/c2ccco2)n1	-20.8%	-48.8%	-16.8%	6.75%	-33.8%	-15.3%
CC1(COC(=O)C2(C)CO2)CO1 (stereo unspecified)	28.2%	9.95%	-6.1%	4.7%	-25.2%	-78.2%
C/C(=N\O)c1ccc2[nH]c(C)cc(=O)c2c1	2.95%	5.7%	-5.45%	-32.9%	-1.15%	12.7%
O=C1CC(=O)N(c2ccccc2)N1	35.2%	7.45%	45%	19.9%	35.1%	16.9%
CSc1cccc(NC(=O)/C=C/C(=O)O)c1	-3.05%	5.1%	16.3%	-58.5%	6.65%	-0.9%
Fc1ccc(C(=C(c2ccc(F)cc2)c2ccc(F)cc2)c2ccc(F)cc2)cc1	45.5%	-15.2%	36.9%	9.55%	0.1%	7%
Cc1ccc2ccccc2c1CP(=O)(O)O	-18.9%	-11.1%	-10.4%	-10.6%	15.2%	-31.4%
CN(N)C(=O)Nc1cccc(Cl)c1	13.1%	8.55%	16.4%	-5.25%	2.7%	17.3%
CC(C)C(CNC(=O)c1ccc([N+](=O)[O-])cc1)(C(C)C)C(C)C	-2.6%	-36.2%	-3.85%	-3.7%	17.8%	-1.65%
CCCOc1ccc(C(=O)C(C(c2ccccc2)N2CCOCC2)N2CCOCC2)cc1 (stereo unspecified)	-71.2%	22.5%	21%	36.7%	35.8%	54%
O=S(Cc1ccccc1)CC(O)CO (stereo unspecified)	-24.9%	5.95%	2.7%	-41.2%	10.3%	-0.85%

Structure (SMILES)	growth inhibition [1]	growth inhibition [2]	growth inhibition [3]	growth inhibition [4]	growth inhibition [5]	growth inhibition [6]
COc1cc(CCCOC(=O)/C=C/c2ccc(O)c(O)c2)cc(O)c1O	19.1%	-18.3%	1.05%	-17.4%	-0.8%	-72.4%
O=C1CC[C@@H](S(=O)(=O)c2ccccc2)[C@H](/C=C/c2ccccc2)O1	-5.5%	25.2%	37.6%	26.1%	-7.4%	-15.9%
CCOC(=O)/C=C/c1ccccn1	-15.3%	-9.5%	-35.5%	11.9%	-12.8%	-25.6%
C/C(=C/C(=O)Nc1ccc2ccccc2c1)Nc1ccc2ccccc2c1	-5.4%	6.65%	5.9%	-8.95%	10.4%	-15.1%
N#C/C(=C/NC(=S)Nc1ccc(S(N)(=O)=O)cc1)C(N)=O	-44.8%	-89%	-26.4%	-10.8%	-20.4%	-24.1%
CN/N=C(/CC(=O)c1sc(NNC(C)=O)nc1C)C(=O)Nc1ccc(OC)cc1OC	15.7%	-14.5%	3.2%	15.4%	15%	-2.15%
CCCC[N+](CCCC)(CCCC)CC(=O)[O-]	5.7%	-3.1%	-19.8%	-45.1%	-8.3%	-24.6%
Cc1csc(=NCc2cccnc2)n1C	14.7%	-9.75%	23.6%	23.4%	19.8%	15.8%
Clc1ccccc1C=Nc1ccccc1	31.2%	11.9%	30.7%	20.6%	24.7%	34%
O=C(CCN1C(=O)CC1c1ccco1)N1CCOCC1 (stereo unspecified)	-1.55%	-36.1%	-10.5%	13.1%	-18.2%	13.3%
CN1Cc2ccccc2-c2ccccc2C1	4.35%	1.8%	-5.95%	-32.8%	4.7%	-2%
N=C1C=C/[N+](=C\C=CCO)C([O-])=N1	-18.2%	-20.6%	-35.3%	-2.55%	-43.4%	-3.2%
CCCCOCN(COCCCC)CC(C)(C)C	20.9%	14.7%	-10.8%	14.7%	19.4%	19.3%
CCCCC[CH2][Sn]([CH2]CCCCC)([CH2]CCCCC)[NH]S(=O)(=O)c1ccc(C)cc1	99.3% (active)	99.6% (active)	99.5% (active)	99% (active)	99.2% (active)	99.3% (active)
NC(=O)NC(=S)NC(=O)c1ccccc1	-2.95%	0.95%	-2.95%	-33.5%	-28.8%	-7%
O=C(/C=C\c1ccc(Cl)cc1)c1ccccc1	-23.1%	-34.5%	15.3%	-6.4%	12.7%	2.05%
C=CC(=O)NC(=O)/C=C/c1cccnc1	17.4%	-8.05%	1%	-3.25%	10.7%	5.5%
Nc1c(-c2nc3ccccc3s2)[n+]([O-])c2ccccc2[n+]1[O-]	7.45%	20.6%	19%	29.6%	-57.8%	15.9%

— PubChem BioAssay (NCI)
